In the library only some 7.3% were active in any assay of this set; here they are far more common.
HCMV inh – inhibitors of human cytomegalovirus. HFF cells, HCMV-luciferase reporter, 72 h; active compounds read low. activity change, negative = inhibition, % at 57.5 µM. actives 4.5% (n = 410,000). AID 1259415; in the data active = activity change below about -60%; inconclusive = no clear call, values can overlap the other calls; inactive = above about -39%
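Two compound doses tested in HFFs infected with HCMV-luciferase, MOI 1 PFU/cell, 72 h at 37C. Lysate luminescence read with OneGlo; data normalized against buffer-only and 10uM Salinomycin inhibitor controls.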
HCV inhibitor – blocks hepatitis C virus; Huh7.5.1 HCVcc-Cre infection, luciferase reporter, 44 h; AID 651820; Potency, µM (top dose mostly 41.8 µM), hits mostly inhibitors; actives 3.4% (n = 340,000); active = well fitted inhibition curve with a large enough effect; inconclusive = small, poorly fitted or top-dose-only effect, or another doubt; inactive = no such curve, though single readings can be large or run the other way
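Infectious HCV cell culture screen: compound-treated cells (1,000/well, pre-plated 4 h) are infected with HCVcc-Cre at roughly 0.5 moi and grown 44 h. Infection is quantified by luciferase signal after 15 min substrate incubation at room temperature.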
VACV mCherry inh – vaccinia inhibition (mCherry reporter) | Vaccinia virus mCherry reporter infection, fluorescence | Potency, µM (titrated, usually from 36.5 µM), actives largely listed as inhibitors | actives 0.63% (n = 310,000) | AID 720579; calls by dose curve; tested in A549 cells; also: nearly all actives have a fitted effect of over 35% in size
FMDV antiviral – foot and mouth disease virus antiviral activity | FMDV antiviral cell-based qHTS | Potency, µM (titrated, usually from 57.9 µM), most hits filed as inhibitors | actives 1.2% (n = 410,000) | AID 1159524; calls by dose curve; tested in HEK293T cells; also: read-out not given here; nearly all actives have a fitted effect of over 45% in size
Vaccinia Venus – vaccinia inhibition (Venus reporter). Vaccinia virus Venus reporter expression, fluorescence. Potency, µM (series often up to 36.5 µM), most hits filed as inhibitors. actives 0.46% (n = 330,000); calls by dose curve; tested in A549 cells; also: nearly all actives have a fitted effect of over 30% in size
A number is an active result; - = inactive; ? = inconclusive; . = no result shown; + = active, no number; ! = a repeat was not active.

SMILES	HCMV inh	HCV inhibitor	VACV mCherry inh	FMDV antiviral	Vaccinia Venus
Cc1cc(C)c(NC(=O)Cn2nnc(C(=O)NCc3cccs3)c2N)c(C)c1	-	-	-	40µM!	-
CCOc1cc(C2NN=C(c3ccccc3)S2)ccc1OCc1ccccc1Cl (configuration not stated)	-	?	.	-	.
C#CCOCCOCCOCCNc1nc(N2CCN(C(=O)CCCCCCCCCCNC(=O)[C@H](CO)n3cc(CCCSC)nn3)CC2)nc(N2CCN(C(=O)CCCCCCCCCCNC(=O)[C@H](CO)n3cc(CCCSC)nn3)CC2)n1	-70.9	-	?	-	?
CCOc1[nH]c(/N=C/c2ccc(OC)cc2)c(C#N)c1C#N	.	.	-	.	-
Cc1noc(/C=C/c2ccco2)c1S(=O)(=O)N1CCC(C(=O)N2CCc3ccccc3C2)CC1	.	11µM	.	-	.
CC(=O)N1c2ccc(S(=O)(=O)NCC3CCC(C(=O)Nc4cccc(F)c4)CC3)cc2CC1C (configuration not stated)	-76.7	.	-	20µM	?
O=C(OCc1ccccc1)c1ccc(NCc2cc(O)ccc2O)cc1	-87	5µM	10µM	10µM	?
COc1cc2c(=O)c(S(=O)(=O)c3ccccc3)cn(CC(=O)Nc3ccccc3C)c2cc1OC	-	.	-	-	-
O=C(CSc1nnc(-c2ccc(F)cc2)c2ccccc12)Nc1cccc(Cl)c1	-	?	-	-	-
Cc1sc2ncn(CCn3cnc4sc(C)c(C)c4c3=O)c(=O)c2c1C	?	?	.	20µM	-
O=C1NC2(CCCCC2)N=C1c1ccc(F)cc1	-74	.	-	-	-
COc1ccc(OC)c(CNS(=O)(=O)c2c(C(=O)N3CCC(C)CC3)c(C)n(C)c2C)c1	?	.	-	-	-
CN1C(=O)/C(=C/c2ccc(Cl)s2)C(=O)NC1=S	-	?	-	?	-
CCOC(=O)c1cnc(SCc2ccc(Cl)c(Cl)c2)nc1N1CC1	-	11µM	?	?	?
COc1cc(OC)cc(C(=O)Nc2ccc3c(c2)N(C2CCCC2)C(=O)c2ccccc2S3)c1	?	.	-	-	-
CCCOc1ccc2c(c1)C(=NN=C(N)N)c1cc(OCCC)ccc1-2	-	11µM	?	-	?
C[n+]1c(-c2ccccc2)cc(CCCCc2cc(-c3ccccc3)[n+](C)c(-c3ccccc3)c2)cc1-c1ccccc1	-98	?	-	?	-
CCc1ccc(NCc2cc3cc(OC)c(OC)cc3n(CC(=O)Nc3cc(C)ccc3C)c2=O)cc1	-	.	-	-	-
Cc1cccc(NC(=O)c2ccc3oc(=O)c(S(=O)(=O)c4ccc(F)cc4)cc3c2)c1C	-	.	-	32µM	-
O=C(NC1CC(=O)N(c2ccc(F)cc2)C1)c1cc2ccccc2o1 (configuration not stated)	-	.	-	-	-
CC(Oc1ccccc1F)C(=O)Nc1ccc2ccccc2c1 (configuration not stated)	-77	-	?	-	-
Cc1ccc(S(=O)(=O)N2CCN(C(=O)CCNC(=O)c3ccccc3Cl)CC2)cc1	-	-	-	-	-
Cc1onc(-c2ccccc2)c1C(=O)Nc1ncc([N+](=O)[O-])s1	-96	?	?	?	?
O=C1C=C(c2cccc3c2Oc2ccccc2S3)C[C@@H](c2ccc(Cl)cc2)C1	-	-	-	-	-
Cc1oc(-c2ccc(Cl)cc2)nc1CN1CCCC(C(=O)NC2CC2)C1 (configuration not stated)	-	?	.	-	.
SMILES	HCMV inh	HCV inhibitor	VACV mCherry inh	FMDV antiviral	Vaccinia Venus
O=C1[C@H](Oc2ccccc2)[C@@H](c2ccccc2)N1c1ccncc1	-	?	-	16µM	?
CN(C(=O)c1ccccc1Cl)c1ccccc1C(=O)NCc1ccccc1	-	-	-	-	-
COc1ccc2c(Sc3ccc(Cl)cc3)c(C(=O)N3CCCCC3)[nH]c2c1	-100.7	.	-	-	-
CC(NC(=O)C(=O)N1CCCCC1)C(c1cccs1)N1CCN(c2ccccc2)CC1 (configuration not stated)	+	-	-	-	-
CCc1ccccc1NC(=O)Cn1nnc(-c2nc(-c3ccncc3)no2)c1N	?	.	-	-	-
COc1cnc(-c2ccccn2)nc1Sc1ccccc1Cl	-98	?	.	?	.
O=C(Nc1ccc(S(=O)(=O)Nc2ccc(F)cc2)cc1)c1ccc(CN2CCOCC2)cc1	-64.6	1µM	-	?	-
